The nature of experiment [1]: qHTS assay to identify small molecule antagonists of the estrogen related receptor signaling pathway with the pleiotropic PPARgamma coactivator (PGC) from Tox21 10K library - cell viability counter screen (AID 1224840; active = well fitted cell-killing curve with a large enough effect in the repeat runs, not every such curve was filed as active; also: nearly all actives have a fitted effect of over 40% in size). The essentials: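 Seeded PGC/ERR cells (2,000/well, 6 h, 37 C/5% CO2) get compound by pin tool; 17.5 h incubation at 37 C; CellTiter-Fluor added, 30 min, fluorescence measured.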
A general note: qHTS replaces the single test concentration by a dilution series.

A short description of experiment [2]: qHTS assay to identify small molecule antagonists of the estrogen related receptor signaling pathway with the pleiotropic PPARgamma coactivator (PGC) from Tox21 10K library (AID 1224841; call rule not given here; also: actives are mostly falling curves and most rising ones were filed inactive; nearly all actives have a fitted effect of over 50% in size; also: potency is read from the fitted curve at half-maximal effect). The gist of the method: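 Test chemicals dissolved in DMSO were applied to pre-incubated (6 h) PGC/ERR cells at 2,000 cells/well for an 18 h, 37 C treatment; reporter luminescence was then read using One-Glo.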

Experiment [3] can be described thus: qHTS assay to identify small molecule agonists of the estrogen related receptor signaling pathway with the pleiotropic PPARgamma coactivator (PGC) from Tox21 10K library (AID 1224842). Also: nearly all actives have a fitted effect of over 15% in size. The gist of the method:
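PGC/ERR reporter cell line, 2,000 cells per well, incubated 6 h at 37 C before 23 nL compound in DMSO was added. After 18 h at 37 C, One-Glo luminescence read following 30 min at room temperature.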

Experiment [4] concerns the target Thyrotropin receptor (Homo sapiens) (UniProt P16473). As to the kind of experiment: qHTS assay to identify small molecule agonists of the thyroid stimulating hormone receptor (TSHR) signaling pathway (AID 1224843; calls by dose curve; also: nearly all actives have a fitted effect of over 45% in size; also: potency is read from the fitted curve at half-maximal effect). The essentials:
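HEK293/TSHR, 800 cells/well; cpd 30 min RT; add cAMP-d2 + anti-cAMP-cryptate, 1 h RT; fluorescence read on plate reader. 15-pt titration, n=3.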

Experiment [5] can be described thus: qHTS assay to identify small molecule agonists of the hypoxia (HIF-1) signaling pathway - cell viability counter screen (AID 1224844; calls by dose curve; also: nearly all actives have a fitted effect of over 50% in size; also: potency is read from the fitted curve at half-maximal effect). The essentials:
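HRE-bla ME-180; 0.5% dFBS; cpd 17 h, 37C, 5% CO2; CellTiter-Glo lum., 30 min RT, post-FRET read, same wells.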

A short description of experiment [6]: qHTS assay to identify small molecule agonists of the hypoxia (HIF-1) signaling pathway (AID 1224846; active = well fitted activation curve with a large enough effect in the signal ratio in the repeat runs, not every such curve was filed as active; the % refers to the signal ratio). The essentials:
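Reporter induction in HRE-bla ME-180 cells is taken as agonism: cells sit 5 hrs after plating, receive compounds or DMSO only, incubate 17 hrs at 37C under 5% CO2, and are loaded with CCF4-AM for beta-lactamase FRET measurement.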

The nature of experiment [7]: qHTS assay to identify small molecule agonists of H2AX - cell viability counter screen (AID 1224847; calls by dose curve; also: nearly all actives have a fitted effect of over 30% in size; also: potency is read from the fitted curve at half-maximal effect; as to activity change, negative = cytotoxicity: top concentration of the series differs between compounds). The essentials:
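Cells plated first: CHO-K1, 1000 per well in 10% FBS medium, incubated overnight at 37C. Then 15-point compound titration added (final DMSO 0.76%) for 3 hr. Finally CellTiter-Glo added and luminescence read.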

The nature of experiment [8]: qHTS assay to identify small molecule agonists of the estrogen related receptor (ERR) signaling pathway from Tox21 library (AID 1224849; calls by dose curve; also: nearly all actives have a fitted effect of over 15% in size). The settings on record: ERR reporter cell line, ONE-Glo luciferase, 18 h; at 92.4 µM (top of the series) unless noted. The essentials:
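Tox21 compounds tested for ERR agonism in an NTP reporter cell line: 18 h treatment at 37 C, then ONE-Glo luminescence.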

The nature of experiment [9]: qHTS RealTime-Glo MT Cell Viability Assay in HepG2 cells - 24 hour (AID 1224867). Also: nearly all actives have a fitted effect of over 50% in size. Also: potency is read from the fitted curve at half-maximal effect. The essentials:
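Cells + NanoLuc/prosubstrate dispensed (600 cells/well) → 5 h at 37 C/5% CO2 → compounds in DMSO transferred → 40 h incubation at 37 C, luminescence read at 0, 8, 16, 24, 32, 40 h.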

A short description of experiment [10]: A CellTox Green Cytotoxicity Assay to monitor cytotoxicity in HEK293 cells - 0 hour (AID 1224869). Also: nearly all actives have a fitted effect of over 50% in size. The gist of the method: (§1)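 Tox21 screen in HEK293: membrane-impermeant cyanine dye fluoresces on binding dead-cell DNA; compound pinned 5 h post-seeding, plates held at 37 C, signal read repeatedly through 40 h.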
Experiment [11] can be described thus: qHTS RealTime-Glo MT Cell Viability Assay in HepG2 cells - 40 hour (AID 1224870). Also: nearly all actives have a fitted effect of over 50% in size. Also: potency is read from the fitted curve at half-maximal effect. The essentials: (§2)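 HepG2 cells (600/well) mixed with RealTime-Glo MT reagent, settled 5 h at 37 C/5% CO2 before compound addition. Nonlytic NanoLuc luminescence from viable-cell prosubstrate reduction read repeatedly during 40 h treatment at 37 C.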
A short description of experiment [12]: A CellTox Green Cytotoxicity Assay to monitor cytotoxicity in HEK293 cells - 40 hour (AID 1224871). Also: nearly all actives have a fitted effect of over 45% in size. Also: potency is read from the fitted curve at half-maximal effect. The gist of the method: as §1
Experiment [13] can be described thus: qHTS RealTime-Glo MT Cell Viability Assay in HepG2 cells - 8 hour (AID 1224873). Also: nearly all actives have a fitted effect of over 55% in size. Also: potency is read from the fitted curve at half-maximal effect. The gist of the method: as §2
Experiment [14] can be described thus: qHTS assay to identify small molecule agonists of H2AX (AID 1224845; active = well fitted activation curve with a large enough effect in the signal ratio in the repeat runs, not every such curve was filed as active; the % refers to the signal ratio; also: potency is read from the fitted curve at half-maximal effect). The essentials: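 Wild-type CHO-K1 cells, plated overnight, exposed 3hr at 37C to 15 concentrations (0.76% DMSO final). Lysed, then HTRF anti-pH2AX (S139) cryptate and anti-H2AX-d2 antibodies, 24 hr room temperature; 665/620 nm emission read.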
The target of experiment [15] is Nuclear receptor subfamily 1 group I member 3 (Homo sapiens) (UniProt Q14994). Briefly: qHTS assay to identify small molecule agonists of the constitutive androstane receptor (CAR) signaling pathway (AID 1224839).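 Also: HepG2 cells stably carrying human CAR and a CYP2B6 luciferase reporter; nearly all actives have a fitted effect of over 15% in size.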 The essentials: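 HepG2-CYP2B6-hCAR cells, 2500/well, 4 h pre-incubation; compounds 15 conc.; PK11195 0.75 uM final; 24 h, 37 C/5% CO2; ONE-Glo luciferase read.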

The nature of experiment [16]: qHTS assay to identify small molecule antagonists of the estrogen related receptor (ERR) signaling pathway from Tox21 library (AID 1224848). Also: nearly all actives have a fitted effect of over 50% in size. Also: potency is read from the fitted curve at half-maximal effect. The gist of the method: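 Compounds dissolved in DMSO are pin-transferred onto ERR reporter cells (2,000 per well) that have settled for 6 h at 37 C. Plates then incubate 18 h at 37 C before ONE-Glo luciferase reagent and a luminescence read 30 min later.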

Experiment [17] in a line: qHTS RealTime-Glo MT Cell Viability Assay in HEK293 cells - 32 hour (AID 1224868). Also: nearly all actives have a fitted effect of over 50% in size. Also: potency is read from the fitted curve at half-maximal effect. As to activity change, negative = cytotoxic: top concentration of the series differs between compounds. The essentials:
(§3)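 Tox21 10K qHTS, HEK293, 600 cells/well, RealTime-Glo reagent co-dispensed with cells; 5 h preincubation, compound by pintool, 37 C, luminescence at 0–40 h.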

Experiment [18] is described as follows: qHTS RealTime-Glo MT Cell Viability Assay in HEK293 cells - 16 hour (AID 1224872). Also: nearly all actives have a fitted effect of over 50% in size. Also: potency is read from the fitted curve at half-maximal effect. As to activity change, negative = cytotoxicity: top concentration of the series differs between compounds. The gist of the method:
as §3

Experiment [19] concerns the target Nuclear receptor subfamily 1 group I member 3 (Homo sapiens) (UniProt Q14994). Briefly: qHTS assay to identify small molecule antagonists of the constitutive androstane receptor (CAR) signaling pathway (AID 1224838).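 Also: HepG2 cells stably expressing hCAR with CYP2B6 luciferase reporter stimulated by CITCO; nearly all actives have a fitted effect of over 40% in size.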 Also: potency is read from the fitted curve at half-maximal effect. The gist of the method: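 Human hepatoma HepG2 cells expressing hCAR and a CYP2B6 promoter (2.2 kb) luciferase construct; compound titration (15 points) with 50 nM CITCO final, 24 h at 37 C/5% CO2; luminescence via ONE-Glo after 30 min at room temperature.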

The structures appear in SMILES notation. Values without a mark were called inactive. Records with an inconclusive call do not appear. Calls of active or inactive are those of the source. Unless noted, calls follow the shape of the dose curve; as a rule, active = well fitted curve in the direction sought with a large enough effect in the repeat runs; inconclusive = weak or mixed curves; inactive = no such curve, though single readings can be large; an effect the other way counts as inactive or inconclusive.
% is scaled to controls: 0 for no effect and ±100 for the full control effect.

Sequence of Thyrotropin receptor (Homo sapiens) (P16473 whole entry, looked up): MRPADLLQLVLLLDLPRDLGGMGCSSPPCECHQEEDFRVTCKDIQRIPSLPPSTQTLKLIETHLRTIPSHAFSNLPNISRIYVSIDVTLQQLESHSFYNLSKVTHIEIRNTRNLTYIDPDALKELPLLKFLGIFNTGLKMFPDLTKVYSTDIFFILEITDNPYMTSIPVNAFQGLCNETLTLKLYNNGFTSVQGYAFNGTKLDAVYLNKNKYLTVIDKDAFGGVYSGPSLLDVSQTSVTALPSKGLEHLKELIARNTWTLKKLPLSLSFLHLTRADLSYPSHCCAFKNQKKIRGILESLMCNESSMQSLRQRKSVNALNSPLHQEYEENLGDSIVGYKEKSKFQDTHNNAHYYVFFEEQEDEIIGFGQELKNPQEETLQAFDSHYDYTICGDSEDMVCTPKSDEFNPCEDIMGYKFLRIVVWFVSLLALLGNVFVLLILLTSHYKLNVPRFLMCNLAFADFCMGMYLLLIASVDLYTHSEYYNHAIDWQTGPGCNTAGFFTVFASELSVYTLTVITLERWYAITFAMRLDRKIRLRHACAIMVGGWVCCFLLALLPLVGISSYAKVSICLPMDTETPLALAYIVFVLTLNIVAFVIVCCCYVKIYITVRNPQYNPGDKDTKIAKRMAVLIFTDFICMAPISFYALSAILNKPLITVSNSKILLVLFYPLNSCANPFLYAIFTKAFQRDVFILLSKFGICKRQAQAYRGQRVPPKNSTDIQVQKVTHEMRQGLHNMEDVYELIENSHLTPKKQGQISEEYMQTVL
Sequence of Nuclear receptor subfamily 1 group I member 3 (Homo sapiens) (Q14994 whole entry, looked up): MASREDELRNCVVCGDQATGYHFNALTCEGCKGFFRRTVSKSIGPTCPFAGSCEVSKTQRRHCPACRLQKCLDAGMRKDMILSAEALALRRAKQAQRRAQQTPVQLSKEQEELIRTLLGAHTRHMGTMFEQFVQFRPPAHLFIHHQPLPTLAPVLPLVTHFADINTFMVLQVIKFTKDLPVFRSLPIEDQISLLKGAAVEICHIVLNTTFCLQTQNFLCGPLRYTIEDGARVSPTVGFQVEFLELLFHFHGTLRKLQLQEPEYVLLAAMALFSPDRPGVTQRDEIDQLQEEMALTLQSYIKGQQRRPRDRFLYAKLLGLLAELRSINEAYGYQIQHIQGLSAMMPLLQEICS

On to `CC(c1cc(C(C)(C)C)cc(C(C)(C)C)c1O)c1cc(C(C)(C)C)cc(C(C)(C)C)c1O`, for which the Potency result in experiment [1], in [2], in experiment [3], in experiment [4], in experiment [5] and in experiment [6] was “inactive” throughout. For the same compound, the Potency entry in experiment [7], in [9], in experiment [10], in experiment [11], in [12] and in experiment [13] was “inactive” each time. In experiment [8], the activity change, positive = activation was -15.4%.
In the case of `Cc1ccc(C2OC[C@@H]3OC(c4ccc(C)cc4)O[C@H]([C@H](O)CO)[C@@H]3O2)cc1` (stereo not given in full), the Potency entry in [1], in [4], in experiment [5], in [14], in [6] and in [7] was “inactive” throughout. Also, the Potency result in experiment [9], in [10], in experiment [11] and in experiment [13] was “inactive” in each case.
Regarding `Cc1ccc(Cl)c(N)c1Cl`, the Potency entry in experiment [15], in experiment [1], in experiment [3], in experiment [16], in experiment [9] and in experiment [17] was “inactive” each time. The Potency result in [10], in experiment [18] and in experiment [13] was “inactive” throughout. In addition, in experiment [8], the activity change, positive = activation was -0.961%.
In the case of `CC(C)(c1ccc(Oc2ccc(N)cc2)cc1)c1ccc(Oc2ccc(N)cc2)cc1`, the Potency result in experiment [19], in experiment [9], in experiment [10], in experiment [11] and in experiment [12] was “inactive” in each case. Also, the Potency is 27.3 µM (active) in [4], 24.5 µM (active) in [5] and 80 µM (active) in [7].
Turning to `Nc1cccnc1N`, the Potency result in experiment [19], in experiment [15], in [4], in [5], in [6] and in experiment [7] was “inactive” in each case. Besides, the Potency result in experiment [9], in experiment [10], in experiment [11], in [12] and in [13] was “inactive” throughout.
Consider `CCN(CC)c1ccc(C=O)c(O)c1`, for which the Potency entry in experiment [19], in experiment [1], in experiment [4], in experiment [5], in experiment [14] and in experiment [6] was “inactive” in each case. Besides, the Potency result in experiment [7], in experiment [9], in experiment [17], in experiment [10], in [11] and in experiment [12] was “inactive” in each case. In addition, the Potency entry in experiment [18] and in experiment [13] was “inactive” in each case. Moreover, the activity change, positive = activation in experiment [8] was -16.4%.
For `CCCCCCCCCC[N+](C)(CCCCCCCCCC)CCC[Si](OC)(OC)OC`, the Potency entry in [19], in experiment [15], in [14] and in [10] was “inactive” in each case. Also, the Potency is 54.9 µM (active) in experiment [5]; 50.5 µM (active) in experiment [7]; 43.6 µM (active) in experiment [9]; 27.5 µM (active) in [17]; 43.6 µM (active) in experiment [11]; 43.6 µM (active) in experiment [12]. For the same compound, the values for the Potency in experiment [18] and in experiment [13] were 27.5 µM (active) and 49 µM (active), respectively.
Regarding `CCCCCCCC/C=C\CCCCCCCC(=O)N(CCO)CCO`, the Potency entry in experiment [1], in experiment [14], in experiment [9], in [10], in experiment [11] and in experiment [13] was “inactive” each time. For the same compound, the Potency in experiment [7] was 113 µM (active); in experiment [17], 43.5 µM (active); in experiment [18], 43.5 µM (active).
Take `C=C(C)CCO`: the Potency entry in [1], in [4], in experiment [5], in experiment [14], in experiment [6] and in experiment [9] was “inactive” in each case. For the same compound, the Potency result in experiment [17], in [10], in [11] and in experiment [18] was “inactive” throughout.
As to `Clc1nc(C(Cl)(Cl)Cl)c(Cl)c(Cl)c1Cl`, the Potency was 54.5 µM (active) in [19], 4.9 µM (active) in experiment [5] and 54.9 µM (active) in experiment [11]. Further, the Potency entry in experiment [15], in [7], in [17], in [10] and in experiment [13] was “inactive” in each case. The activity change, positive = activation in experiment [8] is -54%.
On to `CCCCNc1ccc(NCCCC)c2c1C(=O)c1ccccc1C2=O`, for which the viability change, negative = cytotoxic in experiment [1] is -1.23% [at 19 µM]; in experiment [13] it was 0.0909% [at 15.8 µM]. The activation in experiment [4] is -9.62% [at 19 µM]; in experiment [6], 0.413% [at 15.8 µM]. For the same compound, the activity change, negative = cytotoxicity in experiment [5] is -26.2% [at 15.8 µM]; in [7], -12.2% [at 31.6 µM]; in experiment [9], -2.93% [at 15.8 µM]; in [18] it was 9.94% [at 15.8 µM]. Further, the figures for the activity change, negative = cytotoxic in [17] and in experiment [11] were 1.33% [at 15.8 µM] and -5.13% [at 15.8 µM], respectively. Further, in experiment [10], the cytotoxicity was 1.41% [at 15.8 µM]. The cytotoxicity increase in experiment [12] is -1.5% [at 15.8 µM].
In the case of `c1ccc(C[P+](c2ccccc2)(c2ccccc2)c2ccccc2)cc1`, the Potency entry in experiment [15], in experiment [3], in experiment [5], in experiment [14], in experiment [9] and in experiment [10] was “inactive” throughout. Also, the Potency result in experiment [11] and in experiment [13] was “inactive” each time. Also, the Potency in [2] was 3.44 µM (active); in [7], 101 µM (active); in [16], 1.72 µM (active); in experiment [17], 1.55 µM (active); in [12], 4.9 µM (active). For the same compound, the activity change, positive = activation in [8] was -56.8%.
Regarding `CCCCC/C=C\C=C\C(=O)OCC`, the Potency in [5] was 51 µM (active); in experiment [14], 59 µM (active); in [11], 51 µM (active). In experiment [10], the Potency entry was “inactive”.
Turning to `CCc1cccc(CC)c1`, the Potency result in [1], in experiment [3], in [5], in [14], in [6] and in experiment [7] was “inactive” each time. In addition, the Potency entry in experiment [16], in [9], in experiment [10], in experiment [11], in experiment [12] and in experiment [18] was “inactive” in each case. Further, the Potency result in [13] is “inactive”. In [8], the activity change, positive = activation is -2.59%.
In the case of `CSc1ccc(O)cc1C`, the Potency result in experiment [19], in [1], in experiment [2], in experiment [3], in experiment [7] and in experiment [16] was “inactive” each time. Also, the Potency result in experiment [9], in [10], in experiment [11], in [12], in experiment [18] and in experiment [13] was “inactive” each time. Besides, the Potency in experiment [14] is 113 µM (active). In experiment [8], the activity change, positive = activation is -0.368%.
